Results from PubChem BioAssay.
Active and inactive are the calls of the source.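 How the source made its calls: active means NADPH fluorescence slope more negative than the mean of all samples by about 3 SD, 99.7% confidence; inactive means the rest.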

Target: Voltage-gated potassium channel subunit beta-2 (Rattus norvegicus) (UniProt P62483)
Experiment: enhancers of rat Kvbeta2 NADPH turnover – biochemical, NADPH fluorescence, primary screen (AID 623);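 further: fluorescence intensity change per second fitted from 20 to 320 s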
Conditions: Recombinant KvBeta, NADPH fluorescence decrease slope, 10 min; at 10 µM; active compounds read low

Chain of Voltage-gated potassium channel subunit beta-2 (Rattus norvegicus) (P62483 whole entry, looked up): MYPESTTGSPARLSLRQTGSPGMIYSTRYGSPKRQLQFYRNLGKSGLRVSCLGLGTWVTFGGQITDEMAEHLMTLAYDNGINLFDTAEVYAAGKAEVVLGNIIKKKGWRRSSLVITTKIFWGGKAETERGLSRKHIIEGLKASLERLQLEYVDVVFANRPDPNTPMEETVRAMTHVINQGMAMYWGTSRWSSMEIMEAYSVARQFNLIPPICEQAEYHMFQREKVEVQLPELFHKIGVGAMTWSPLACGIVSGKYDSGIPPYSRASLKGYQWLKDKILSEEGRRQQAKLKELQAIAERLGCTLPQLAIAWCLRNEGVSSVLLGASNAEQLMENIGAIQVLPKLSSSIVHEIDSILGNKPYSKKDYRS

NADPH fluorescence slope, inactive:
COc1ccc(C(CNC(=O)c2cc(C)oc2C)N2CCOCC2)cc1 (stereo not given) -9.2e-06
O=C(CSc1ccc2nnc(-c3ccccc3)n2n1)N1CCN(c2ccccc2)CC1 -3.7e-05
O=C1NC(=O)C(CC(=O)N(Cc2ccco2)C2(C(=O)NC3CCCC3)CCCCC2)N1 (stereo not given) -3.9e-05
O=C(NCc1cccs1)c1cc2c(s1)CCCC2 6e-05
O=C(c1ccc(-c2ccccc2)cc1)N1CCN(c2ncccn2)CC1 -2.4e-06
Cc1noc(/C=C/N(C)C)c1S(=O)(=O)N1CCCC(C(=O)N2CCc3ccccc32)C1 (stereo not given) -5.3e-05
Cc1cccnc1NC(=O)CCCN1C(=O)c2ccccc2C1=O -6.3e-05
O=C1CC(c2ccccc2)CC(O)=C1C=NCCN1CCOCC1 (stereo not given) 1.8e-05
CCCCNC(=O)c1nc2ncc(Br)cn2n1 -7.5e-05
COc1ccc(NC(=O)C(C)NS(=O)(=O)c2ccc(NC(C)=O)cc2)cc1Cl (stereo not given) 2.4e-05
CCOc1cc(NC(=O)c2ccco2)c(OCC)cc1NC(=O)Cc1cccc(OC)c1 -5.1e-05
COc1ccccc1Nc1nc2ccccc2[nH]1 -3.7e-06
CCN1CCN(c2ncnc3c2cnn3-c2ccc(C)cc2C)CC1 -1.4e-05
Cn1c(=O)[nH]c(=O)c2c1nc(NCCCn1ccnc1)n2Cc1cccc(Br)c1 -2.8e-05
CN1CCN(C(=O)C2CCN(S(=O)(=O)c3ccc4c(c3)oc(=O)n4C)CC2)CC1 -2.4e-05
